Screening results as filed in PubChem.
IDE exosite FP – displaces the probe from the exo-site of human IDE; AID 1259349; P14735; purified IDE, FL-6b probe fluorescence polarization; hits give low values; z-score at 20 µM; hit rate 6.3% among 17,000;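 active = z-score of -3 or lower, meaning strong loss of probe binding signal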;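 note: His-tagged human IDE residues 42-1019 made in E. coli with 30 nM FL-6b probe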
Target sequence (P14735 42-1019 limits assumed): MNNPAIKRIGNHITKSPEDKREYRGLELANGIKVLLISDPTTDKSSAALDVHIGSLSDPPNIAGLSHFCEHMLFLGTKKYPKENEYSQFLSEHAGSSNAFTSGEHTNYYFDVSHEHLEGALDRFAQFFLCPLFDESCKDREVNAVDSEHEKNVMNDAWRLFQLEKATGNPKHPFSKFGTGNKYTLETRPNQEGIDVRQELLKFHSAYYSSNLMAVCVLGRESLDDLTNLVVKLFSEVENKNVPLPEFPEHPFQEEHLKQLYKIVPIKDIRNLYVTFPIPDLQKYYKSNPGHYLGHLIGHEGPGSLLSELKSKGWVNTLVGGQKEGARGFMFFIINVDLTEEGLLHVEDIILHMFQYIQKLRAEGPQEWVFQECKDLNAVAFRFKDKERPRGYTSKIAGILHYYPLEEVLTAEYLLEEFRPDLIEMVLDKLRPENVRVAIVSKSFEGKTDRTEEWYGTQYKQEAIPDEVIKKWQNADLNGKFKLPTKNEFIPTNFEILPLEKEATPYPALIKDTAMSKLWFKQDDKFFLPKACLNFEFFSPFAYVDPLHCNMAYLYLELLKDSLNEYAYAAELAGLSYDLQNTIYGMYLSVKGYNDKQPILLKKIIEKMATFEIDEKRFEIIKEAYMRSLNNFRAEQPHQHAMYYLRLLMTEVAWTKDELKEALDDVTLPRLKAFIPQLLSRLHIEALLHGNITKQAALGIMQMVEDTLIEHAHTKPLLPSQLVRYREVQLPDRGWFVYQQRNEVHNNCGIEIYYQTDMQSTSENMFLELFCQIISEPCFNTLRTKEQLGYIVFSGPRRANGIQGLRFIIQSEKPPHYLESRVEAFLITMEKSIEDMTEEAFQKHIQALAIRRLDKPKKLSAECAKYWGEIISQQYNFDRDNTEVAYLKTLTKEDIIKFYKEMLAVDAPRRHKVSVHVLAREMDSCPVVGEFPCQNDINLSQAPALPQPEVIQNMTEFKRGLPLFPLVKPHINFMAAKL
The depositor's hits bear a star; ! = not confirmed by another sample. Shown is part of a subset that was picked to be rich in hits.

SMILES	IDE exosite FP
CCCC#Cc1ccc([C@H]2[C@H](CO)N3C(=O)CN(C(=O)c4ccccn4)C[C@@H]23)cc1	1.1
O=C(c1ccc(F)cc1)N1C[C@@H]2N[C@H](C1)C2c1ccc(/C=C/c2ccccc2)cc1 (stereo not given in full)	-4.6*!
COc1ccc(-c2ccc3n(c2=O)C[C@H]2[C@H](CO)[C@@H](C(=O)N(C)C)[C@@H]3N2Cc2cncnc2)cc1	1
CN(C)C(=O)c1cccc(-c2ccc([C@H]3[C@@H](CO)N4CCCCN(CCC(F)(F)F)C[C@@H]34)cc2)c1	1.9
O=C(c1ccc(F)cc1)N1CCCCN2[C@@H](CO)[C@H](c3ccc(C#CC4(O)CCCC4)cc3)[C@@H]2C1	5.8
CCCC(=O)N1CC2(C1)CN(Cc1cccnc1)[C@@H](CO)c1[nH]c3cc(OC)ccc3c12	-2.3
CN(C)C(=O)c1cccc(-c2ccc(C3[C@@H]4CN(C(=O)c5cnccn5)C[C@H]3N4)cc2)c1 (stereo not given in full)	0.092
COc1ccccc1-c1ccc([C@@H]2[C@@H](CO)N3CCCCN(C(=O)NC4CCCC4)C[C@@H]23)cc1	-4.7*
COc1ccc(C#Cc2ccc([C@H]3[C@H]4CN(C)CCCCN4[C@H]3CO)cc2)cc1	-0.084
O=C(C[C@@H]1C[C@H]2c3cc(NC(=O)C4CCC4)ccc3O[C@H]2[C@@H](CO)O1)NC1CCCC1	-0.75
O=C(Nc1ccccc1F)N1CCCCN2[C@H](CO)[C@H](c3ccc(C#Cc4ccccc4)cc3)[C@@H]2C1	-1.7
CCC(=O)N1CC(=O)N2[C@H](CO)[C@H](c3ccc(C#CC4CCCCC4)cc3)[C@H]2C1	1.1
Cc1ccccc1-c1ccc([C@H]2[C@@H](CO)N3CCCCN(C(=O)Nc4ccc(F)cc4)C[C@H]23)cc1	-7.1*
O=C(C[C@@H]1CC[C@@H]2[C@H](COC[C@H](O)CN2Cc2nccs2)O1)NCc1ccccc1Cl	-0.59
O=C(c1cnccn1)N1CC(=O)N2[C@H](C1)[C@H](c1ccc(-c3ccc(F)cc3)cc1)[C@@H]2CO	5.7
O=C(CN1CCOCC1)N[C@H]1CC[C@H](CCn2cc(C3CC3)nn2)O[C@H]1CO	1.5
O=C(Nc1cccc(Cl)c1)N1[C@@H]2CNC[C@H]1C2c1ccc(/C=C/c2ccccc2)cc1 (stereo not given in full)	-0.29
O=C(Nc1ccccc1)N1CCCCN2[C@H](CO)[C@H](c3ccc(-c4ccccc4)cc3)[C@H]2C1	-0.68
COCC(=O)N1CC(=O)N2[C@H](CO)[C@H](c3ccc(C#Cc4cccc(OC)c4)cc3)[C@H]2C1	-6.6*
C/C=C/c1ccc([C@H]2[C@@H](CNC(=O)c3ccncc3)N(C(C)=O)[C@H]2CO)cc1	1.2
COc1ccc(NC(=O)N2C[C@@H](O)COC[C@@H]3O[C@@H](CC(=O)N4CCCCC4)CC[C@H]32)cc1	1.7
COCC(=O)N1CC(=O)N2[C@H](CO)[C@@H](c3ccc(-c4ccccc4C)cc3)[C@H]2C1	-0.94
O=C(c1ccccn1)N1CC(=O)N2[C@@H](CO)[C@@H](c3ccc(C#CCc4ccccc4)cc3)[C@@H]2C1	-4.7*
CN1C(=O)c2cc(NC(=O)c3cccc(F)c3)ccc2OC[C@@H]2O[C@@H](CC(=O)NCc3ccccc3Cl)CC[C@@H]21	-1.1
O=S(=O)(c1ccccc1F)N1CCCCN2[C@H](CO)[C@@H](c3ccc(-c4cncnc4)cc3)[C@H]2C1	1.1
SMILES	IDE exosite FP
O=C(C[C@@H]1CC[C@@H]2NC[C@@H](O)COC[C@H]2O1)Nc1nccs1	-0.53
COc1ccc(-c2ccc([C@H]3[C@H]4CN(CC5CCOCC5)CCCCN4[C@H]3CO)cc2)cc1	0.75
COc1ccc(S(=O)(=O)Nc2ccc3c(c2)C(=O)N([C@H](C)CO)C[C@H](C)[C@H](CN(C)C(=O)Nc2c(C)noc2C)OCCCC[C@H](C)O3)cc1	0.82
CC(C)N(C[C@H]1[C@@H](c2ccccc2)[C@@H](CO)N1CC1CC1)C(=O)C1CCC1	1
CCCNC(=O)N1CC(=O)N2[C@H](CO)[C@@H](c3ccc(-c4cccc(C)c4)cc3)[C@@H]2C1	-22*
O=C(C1CC1)N1CC(=O)N2[C@H](C1)[C@@H](c1ccc(C#CC3CCCC3)cc1)[C@@H]2CO	2.6
CC(=O)N1CCCCN2[C@H](C1)[C@H](c1ccc(-c3cccc(C)c3)cc1)[C@@H]2CO	-5.3*
O=C1CN(S(=O)(=O)c2ccccc2)C[C@H]2[C@H](c3ccc(C#CCc4ccccc4)cc3)[C@H](CO)N12	-2.3
O=C(Nc1ccc(F)cc1)N1[C@@H]2CNc3ccccc3[C@@H]2[C@@H]1CO	2.3
O=C(Nc1ccccc1)N1CCCCN2[C@H](C1)[C@H](c1ccc(C#Cc3cccnc3)cc1)[C@@H]2CO	2.2
COc1ccc(-c2ccc([C@@H]3[C@H](CO)N4CCCCN(C(=O)NC(C)C)C[C@@H]34)cc2)cc1	-5.6*
C(=C\c1ccc(C2[C@@H]3CN(Cc4cccnc4)C[C@H]2N3)cc1)/c1ccccc1 (stereo not given in full)	-4.8*!
COc1ccc(NC(=O)N2CCCCN3[C@H](CO)[C@H](c4ccc(-c5ccccc5C)cc4)[C@H]3C2)cc1	-4.3*
O=C(NC1CCCCC1)N1CC(=O)N2[C@@H](CO)[C@H](c3ccc(-c4ccncc4)cc3)[C@@H]2C1	-0.0019
CC[C@H]1C/C=C\C[C@@H](c2ccccc2)NC(=O)CCC(=O)N1	0.26
Cn1cnc(S(=O)(=O)N2CCCCN3[C@H](CO)[C@H](c4ccc(-c5cccc(F)c5)cc4)[C@@H]3C2)c1	2.5
C[C@@H]1CN([C@@H](C)CO)C(=O)c2c(c3ccccc3n2C)-c2ccccc2CO[C@@H]1CN(C)S(=O)(=O)c1ccccc1C#N	-0.51
C[C@@H]1CCCCO[C@H](CN(C)CC2CC2)[C@H](C)CN([C@@H](C)CO)C(=O)c2cc(NC(=O)c3ccccc3)ccc2O1	-0.49
O=C(c1ccc(F)cc1)N1CC(=O)N2[C@@H](CO)[C@@H](c3ccc(-c4ccccc4F)cc3)[C@@H]2C1	-0.78
CC(=O)N1CCCCN2[C@@H](CO)[C@H](c3ccc(-c4cccc(C(=O)N(C)C)c4)cc3)[C@@H]2C1	4.6
CO[C@@H]1CN(C)C(=O)c2ccc(NS(=O)(=O)CC(F)(F)F)cc2OC[C@@H](C)N(C(=O)NC(C)C)C[C@H]1C	-0.45
O=C(Nc1ccc2c(c1)OCO2)N1[C@@H]2CNC[C@H]1C2c1ccc(/C=C/c2ccccc2)cc1 (stereo not given in full)	-1.5
Cc1noc(C)c1S(=O)(=O)Nc1ccc2c(c1)CC(=O)N([C@H](C)CO)C[C@H](C)[C@@H](CN(C)Cc1ccc(Oc3ccccc3)cc1)O2	-3.6*
COc1ccccc1C#Cc1ccc([C@@H]2[C@@H](CO)N3CCCCN(S(C)(=O)=O)C[C@H]23)cc1	-5.6*
COc1cccc(-c2ccc([C@@H]3[C@@H](CO)N4C(=O)CN(C(=O)c5cccnc5)C[C@H]34)cc2)c1	-1.3
SMILES	IDE exosite FP
CN(C)C(=O)c1ccc(-c2ccccc2[C@H]2[C@@H](CO)N(C(=O)C3CC3)[C@H]2C#N)cc1	-0.42
O=C(c1cccnc1)N1CC(=O)N2[C@H](CO)[C@H](c3ccc(-c4ccc(F)cc4)cc3)[C@H]2C1	2
COc1cccc(CN2CCCCN3[C@@H](CO)[C@@H](c4ccc(-c5ccccc5OC)cc4)[C@@H]3C2)c1	-1.5
O=C(Nc1cccc(F)c1)N1C[C@@H]2[C@H](c3ccccc31)[C@H](CO)N2C(=O)Cc1ccccn1	0.29
O=C(C1CCC1)N1CC(=O)N2[C@H](CO)[C@@H](c3ccc(-c4cccnc4)cc3)[C@H]2C1	1.7
COc1ccc(-c2ccc([C@H]3[C@H]4CN(C(=O)C5CCC5)CC(=O)N4[C@H]3CO)cc2)cc1	-0.16
O=C(c1cccnc1)N1CC(=O)N2[C@H](CO)[C@H](c3ccc(/C=C/c4ccccc4)cc3)[C@H]2C1	-16*
